The list is not random: actives were taken first. Their share in the collection is about 5%.
TSHR agonist = qHTS Assay for Agonists of the Thyroid Stimulating Hormone Receptor; HEK293-CNG-TSHR cells (CNG channel as cAMP sensor), membrane potential dye, cAMP; Potency, µM (doses to about 57.1 µM), hits mostly activators; 73,000 compounds, 0.48% hits; AID 926, 2007; active = well fitted activation curve with a large enough effect in the main read-out, with a control signal flat, not every such curve was filed as active; inconclusive = small, poorly fitted or top-dose-only effect, or a change in a side signal; inactive = no such curve, though single readings can be large or run the other way; reference of the percent scale not stated here;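 note: the control signal comes from parental cells without the receptor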
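HEK 293 cells stably expressing TSHR and a modified CNG channel, with CNG-only parental cells as counterscreen, were preloaded 60 min at room temperature with membrane potential dye containing 100 uM RO 20-1724. Compound exposure was 30 min, and depolarization was read as fluorescence at 590 nm.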
Casp7 inh = qHTS Assay for Allosteric/Competitive Inhibitors of Caspase-7. Potency, µM (doses to about 57.5 µM), actives largely listed as inhibitors. recombinant caspase-7, Ac-DEVD-AFC fluorescence rate. 75,000 compounds, 0.02% hits; active = well fitted inhibition curve with a large enough effect in the main read-out, with a control signal flat, not every such curve was filed as active; inconclusive = small, poorly fitted or top-dose-only effect, or a change in a side signal
Target sequence (P55210 24-198 limits assumed): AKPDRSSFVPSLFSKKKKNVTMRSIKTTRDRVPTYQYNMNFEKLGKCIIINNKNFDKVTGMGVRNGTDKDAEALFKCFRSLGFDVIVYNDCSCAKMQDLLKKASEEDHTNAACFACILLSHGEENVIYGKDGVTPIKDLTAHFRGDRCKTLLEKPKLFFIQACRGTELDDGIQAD
Target sequence (P55210 207-303 limits assumed): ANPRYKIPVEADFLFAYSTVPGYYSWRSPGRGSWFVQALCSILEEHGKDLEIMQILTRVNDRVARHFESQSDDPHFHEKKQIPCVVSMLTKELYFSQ
HEK293 cAMP ctrl = qHTS Assay for Agonists of the Thyroid Stimulating Hormone Receptor: Activators of Intracellular cAMP Concentrations in Parental HEK 293; 73,000 compounds, 2.5% hits; Potency, µM (series often up to 57.1 µM), actives largely listed as activators; parental HEK293 CNG cAMP sensor, membrane potential fluorescence; note: nearly all actives have a fitted effect of over 55% in size
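Parental HEK 293 cells stably expressing a cAMP-gated CNG channel were loaded with membrane potential dye containing 100 uM RO 20-1724 for 60 min. Compound added for 30 min; depolarization read as fluorescence intensity at 590 nm.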
CRE-bla Fsk = Cell signaling CRE-BLA (Fsk stim); CHO CRE-bla reporter (cAMP response element driving beta-lactamase), forskolin EC10, beta-lactamase ratio; Potency, µM (highest dose often 38.2 µM), most hits filed as activators; 71,000 compounds, 2.5% hits; AID 662, 2007; active = well fitted activation curve with a large enough effect in the signal ratio, with a control signal flat, not every such curve was filed as active; inconclusive = small, poorly fitted or top-dose-only effect, or effect the other way, or a change in a side signal; the % refers to the signal ratio
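Cells were plated overnight at 37 °C, exposed to compound titrations plus EC10 NKH 477 for 3 h, then given CCF4 dye for 2 h at room temperature. Blue/green (460/530 nm) ratio was converted to %Activity and AC50 values calculated.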
Caspase-1 inhib = qHTS Assay for Allosteric/Competitive Inhibitors of Caspase-1; P29466; Caspase-1 enzyme, Ac-WEHD-AFC fluorogenic rate; Potency, µM (top dose mostly 57.5 µM), most hits filed as inhibitors; 75,000 compounds, 0.03% hits
Target sequence (P29466 120-297 limits assumed): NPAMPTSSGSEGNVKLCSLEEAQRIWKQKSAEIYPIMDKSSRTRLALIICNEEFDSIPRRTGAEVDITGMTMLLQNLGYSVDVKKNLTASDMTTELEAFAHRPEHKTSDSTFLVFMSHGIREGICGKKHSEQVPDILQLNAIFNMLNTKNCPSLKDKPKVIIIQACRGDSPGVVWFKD
Target sequence (P29466 317-404 limits assumed): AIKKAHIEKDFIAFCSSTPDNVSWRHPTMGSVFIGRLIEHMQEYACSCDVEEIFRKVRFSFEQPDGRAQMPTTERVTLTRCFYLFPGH
USP2a inh = qHTS Assay for Inhibitors of Ubiquitin-specific Protease USP2a | 60,000 compounds, 0.1% hits | USP2a enzymatic assay, qHTS inhibition | Ubiquitin carboxyl-terminal hydrolase 2 (Homo sapiens), O75604 | Potency, µM (doses to about 38.3 µM), hits mostly inhibitors | AID 927, 2007; note: nearly all actives have a fitted effect of over 60% in size
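20 nM USP2 core + cpd, 30 min RT; add 20 nM Ub-PLA2/20 uM NBD C6-HPC; read Ex460/Em535 at 0 h and 2.5 h. Normalized to NEM; qHTS curve fit/classification.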
Each line names hits and unclear results; the compound was inactive in the other large screens. Unless noted, calls come from the whole dose curve; as a rule, active = well fitted curve in the direction sought with a large enough effect; inconclusive = small, poorly fitted or top-dose-only effect, or another doubt; inactive = no such curve, though single readings can be large; an effect the other way counts as inactive or inconclusive.

CCCNc1nc2c(c(=O)[nH]c(=O)n2C)n1CCC(C)C	CRE-bla Fsk 10µM
COC(=O)c1ccc(OC)c(CSc2nnc(COc3ccc(Cl)cc3)o2)c1	TSHR agonist inconclusive, HEK293 cAMP ctrl inconclusive, CRE-bla Fsk inconclusive
CC1CC(C)CN(C(=O)COC(=O)c2cc3ccccc3cc2O)C1 (stereo unspecified)	TSHR agonist inconclusive, HEK293 cAMP ctrl 31.6µM
O=C(c1ccc(S(=O)(=O)N2CCC(c3nc4ccccc4[nH]3)CC2)cc1)N1CCOCC1	USP2a inh 13µM
COC(=O)c1ccc(OC)c(CSc2nnc(COc3ccccc3)o2)c1	TSHR agonist inconclusive, HEK293 cAMP ctrl 12.6µM, CRE-bla Fsk inconclusive, USP2a inh inconclusive
C=C[C@]1(C)C[C@H](OC(=O)CO)[C@]2(C)C3C(=O)CC[C@]3(CC[C@H]2C)[C@H](C)[C@H]1O (stereo partly specified)	none (no result: USP2a inh)
Cc1ccc2c(c1)N(CC(=O)NCC1COc3ccccc3O1)C(=O)CO2 (stereo unspecified)	TSHR agonist inconclusive (no result: USP2a inh)
O=S(=O)(c1ccc2c(c1)OCCO2)N(Cc1ccc(F)cc1)Cc1nnc(-c2cccs2)o1	TSHR agonist inconclusive, Casp7 inh inconclusive, HEK293 cAMP ctrl 2µM, CRE-bla Fsk inconclusive
CCCc1cc(C(=O)N(C2CCCCC2)C2CCCCC2)no1	TSHR agonist 20µM (no result: USP2a inh)
O=C(O)CSc1ccc([N+](=O)[O-])cc1[N+](=O)[O-]	none (no result: USP2a inh)
CCOC(=O)C1=C(C)OC(N)=C(C#N)C1c1cc2c(cc1Br)OCO2 (stereo unspecified)	Caspase-1 inhib inconclusive (no result: TSHR agonist)
O=C(O)C[C@@H](C(=O)O)c1ccccc1[N+](=O)[O-]	TSHR agonist inconclusive, HEK293 cAMP ctrl inconclusive (no result: USP2a inh)
COc1ccccc1CNc1ncnc2c1nnn2Cc1ccccc1	TSHR agonist inconclusive, HEK293 cAMP ctrl 12.6µM
O=C(c1cnn2c(C(F)F)cc(-c3ccccc3)nc12)N1CCN2CCCC2C1 (stereo unspecified)	TSHR agonist inconclusive, HEK293 cAMP ctrl inconclusive, CRE-bla Fsk inconclusive
C=CCn1c(NC(=O)c2ccccc2)c(C#N)c2nc3ccccc3nc21	Casp7 inh inconclusive, CRE-bla Fsk inconclusive (no result: Caspase-1 inhib)
Cc1cc(C)cc(OCC(=O)Nc2cccc(-c3nnc(-c4ccco4)o3)c2)c1	TSHR agonist inconclusive, HEK293 cAMP ctrl 25.1µM
Cc1cc(C#N)c(C)n1-c1cc(C(F)(F)F)ccc1N1CCOCC1	TSHR agonist inconclusive, HEK293 cAMP ctrl 13µM
CCCn1c(=O)c2[nH]c(-c3ccccc3)nc2n(CCC)c1=O	CRE-bla Fsk 0.2µM (no result: USP2a inh)
O=C(O)CCSc1nc2ccccc2n1CCOc1ccccc1	none
CC(C)=CCC/C(C)=C/COc1c2occc2cc2ccc(=O)oc12	none (no result: TSHR agonist, HEK293 cAMP ctrl, CRE-bla Fsk, USP2a inh)
COc1ccc(NC(=O)CSc2nncs2)cc1OC	none
Cc1cc(Nc2nc3ccccc3[nH]c2=O)n(-c2ccccc2)n1	TSHR agonist inconclusive, HEK293 cAMP ctrl inconclusive, CRE-bla Fsk inconclusive
CN(Cc1ccccc1)C(=O)CSc1nc2ccccc2c(=O)n1Cc1ccco1	TSHR agonist inconclusive, HEK293 cAMP ctrl 25µM, CRE-bla Fsk inconclusive
Cn1c(Sc2ccc(-c3cccnc3)n2C)ccc1-c1cccnc1	none (no result: USP2a inh)
CCN(CC)c1ccc(-n2c(C)c(C(C)=O)c(C(C)=O)c2C)cc1	TSHR agonist inconclusive, HEK293 cAMP ctrl 15.8µM
Nc1nonc1-c1nc2ccccc2n1Cc1ccccc1	TSHR agonist inconclusive, HEK293 cAMP ctrl 25µM, CRE-bla Fsk inconclusive
Cc1ccc(OCC(=O)N2CCCCC2)c(Br)c1	TSHR agonist inconclusive, HEK293 cAMP ctrl inconclusive
CCCc1cc(COC)c(C#N)c(=O)[nH]1	none (no result: USP2a inh)
CC1=C(C(=O)N(C)Cc2ccccc2)C2(CCC(C)CC2)OC1=O (stereo unspecified)	TSHR agonist inconclusive, HEK293 cAMP ctrl 6.31µM (no result: USP2a inh)
[N-]=[N+]=CC(=O)COC(=O)c1ccccc1	none (no result: USP2a inh)
Cc1cc(N2CCN(C(=O)c3ccco3)CC2)n2nc(C)c(-c3ccccc3)c2n1	CRE-bla Fsk 7.9µM
O=c1oc2cc(N=Cc3ccc4c(c3)OCO4)ccc2c2ccccc12	none (no result: USP2a inh)
CC(C)C[C@H]1C(=O)N2CCC[C@@H]2[C@]2(O)O[C@](NC(=O)[C@@H]3C=C4c5cccc6[nH]c(Br)c(c56)C[C@H]4N(C)C3)(C(C)C)C(=O)N12	CRE-bla Fsk 4µM (no result: USP2a inh)
COc1ccc(CC[N@+]2(C)COc3cc4oc(=O)cc(C)c4cc3C2)cc1OC	none (no result: USP2a inh)
Cc1cc(C)n2cc(CSc3nc4cc(Cl)ccc4o3)nc2n1	CRE-bla Fsk inconclusive
COc1cccc(-c2cncnc2NCc2ccccc2OC)c1	TSHR agonist inconclusive, HEK293 cAMP ctrl 25.1µM, CRE-bla Fsk inconclusive
CCN1CCC[C@@H]1CNC(=O)c1c(O)c(Cl)cc(Cl)c1OC	none
c1ccc(Cn2nnc3c(N4CCN(Cc5ccc6c(c5)OCO6)CC4)ncnc32)cc1	TSHR agonist inconclusive, HEK293 cAMP ctrl inconclusive
CCN1CCN(C(CNC(=O)c2ccc3c(c2)OCO3)c2cccnc2)CC1 (stereo unspecified)	CRE-bla Fsk 12.6µM (no result: USP2a inh)
CC(C)(C)N1C(=O)Cc2c1nc(N)c1c(N)nc(N3CCCCC3CO)c(C#N)c21 (stereo unspecified)	Casp7 inh inconclusive, CRE-bla Fsk 2.51µM (no result: Caspase-1 inhib)
O=P(O)(CCP(=O)(O)c1ccccc1)c1ccccc1	none (no result: USP2a inh)
CN1CCC[C@H](C(=O)OCC(=O)[C@]2(O)CC[C@@H]3[C@H]4CCC5=CC(=O)CC[C@@]5(C)[C@H]4[C@@H](O)C[C@]32C)C1	none (no result: USP2a inh)
CC12CC[C@@H]3c4ccc(OP(=O)(O)O)cc4CCC3C1CCC2=O (stereo partly specified)	none (no result: USP2a inh)
COC(=O)[C@@]1(Cc2ccccc2)[C@H]2c3cc(C(=O)N4CCCC4)n(CC4CC4)c3C[C@H]2CN1C(=O)c1ccccc1	TSHR agonist inconclusive, HEK293 cAMP ctrl 2µM (no result: USP2a inh)
Cc1ccc(CNC(=O)C2c3ccccc3C(=O)N(C)C2c2c[nH]c3ccccc23)o1 (stereo unspecified)	TSHR agonist inconclusive, HEK293 cAMP ctrl 25µM, CRE-bla Fsk inconclusive, USP2a inh inconclusive

Screening data (PubChem)
